The results in this text go back to PubChem BioAssay (EPA / NIEHS).

Molecules are shown by their SMILES. Inconclusive results are not listed. Active and inactive are the calls of the source. How the source made its calls, unless noted: active means hit-call score of the fitted dose curve at least 0.9, where 1 is the maximum; inactive means score below 0.9.

In assay [1] the target is Glucocorticoid receptor (Homo sapiens) (UniProt P04150). The experiment in a line: ATG_GR_TRANS: Attagene TRANS-FACTORIAL HepG2 Assay for human Glucocorticoid Receptor (GR) (AID 2282978; active means hit-call score of the fitted dose curve at least 0.9, where 1 is the maximum;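 further: activators score as hits since higher reporter transcript over DMSO is fitted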). The conditions noted are these: HepG2 Attagene TRANS GR reporter, mRNA transcription. An outline of the steps:
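Multiplexed TRANS reporter system, HepG2; 24 h exposure; RNA → oligo(dT) RT → reporter-specific PCR → 6-FAM primer extension → HpaI cut → CE fluorescence. Gain-of-signal vs DMSO.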

For assay [2], the target named is Oxysterols receptor LXR-beta (Homo sapiens) (UniProt P55055). The assay is described as follows: ATG_LXRb_TRANS: Attagene TRANS-FACTORIAL HepG2 Assay for human Liver X Receptor beta (LXRb) (AID 2282981; active means hit-call score of the fitted dose curve at least 0.9, where 1 is the maximum). The conditions noted are these: HepG2 Attagene TRANS GAL4-LXRb reporter, mRNA. An outline of the steps:
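Gain-of-signal mRNA reporter endpoint, DMSO as negative control. Transiently transfected HepG2 cells carrying the NR-Gal4 chimera and GAL4-UAS reporter units were treated 24 h; transcripts quantified by RT-PCR and capillary electrophoresis fluorescence.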

The target in assay [3] is Hepatocyte nuclear factor 4-alpha (Homo sapiens) (UniProt P41235). The experiment in a line: ATG_HNF4a_TRANS: Attagene TRANS-FACTORIAL HepG2 Assay for human Hepatocyte Nuclear Factor 4 alpha (HNF4a) (AID 2282982; active means hit-call score of the fitted dose curve at least 0.9, where 1 is the maximum). The conditions noted are these: HepG2 HNF4a transactivation reporter, mRNA readout. An outline of the steps: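 Gain-of-signal mRNA induction, relative to DMSO vehicle, was read after 24 h compound treatment of HepG2 cells bearing transfected GAL4-UAS reporters. Detection used RT-PCR, 6-FAM primer extension and capillary electrophoresis.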

Assay [4] deals with Transcriptional activator Myb (Homo sapiens) (UniProt P10242). The assay is described as follows: ATG_Myb_CIS: Attagene CIS-FACTORIAL HepG2 Assay for human Myeloblastosis (Myb) Proto-Oncogene Transcription Factor (AID 2282986). The following applies: HepG2 Attagene CIS-FACTORIAL Myb reporter transcription; actives raise or lower the signal. An outline of the steps: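 Endogenous transcription factor activity at a Myb-responsive cis element is reported in human liver HepG2 cells after 24 h chemical treatment. Reporter mRNA is detected by RT-PCR and capillary electrophoresis fluorescence, with DMSO as baseline.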
Sequence of Transcriptional activator Myb (Homo sapiens) (P10242 whole entry, looked up): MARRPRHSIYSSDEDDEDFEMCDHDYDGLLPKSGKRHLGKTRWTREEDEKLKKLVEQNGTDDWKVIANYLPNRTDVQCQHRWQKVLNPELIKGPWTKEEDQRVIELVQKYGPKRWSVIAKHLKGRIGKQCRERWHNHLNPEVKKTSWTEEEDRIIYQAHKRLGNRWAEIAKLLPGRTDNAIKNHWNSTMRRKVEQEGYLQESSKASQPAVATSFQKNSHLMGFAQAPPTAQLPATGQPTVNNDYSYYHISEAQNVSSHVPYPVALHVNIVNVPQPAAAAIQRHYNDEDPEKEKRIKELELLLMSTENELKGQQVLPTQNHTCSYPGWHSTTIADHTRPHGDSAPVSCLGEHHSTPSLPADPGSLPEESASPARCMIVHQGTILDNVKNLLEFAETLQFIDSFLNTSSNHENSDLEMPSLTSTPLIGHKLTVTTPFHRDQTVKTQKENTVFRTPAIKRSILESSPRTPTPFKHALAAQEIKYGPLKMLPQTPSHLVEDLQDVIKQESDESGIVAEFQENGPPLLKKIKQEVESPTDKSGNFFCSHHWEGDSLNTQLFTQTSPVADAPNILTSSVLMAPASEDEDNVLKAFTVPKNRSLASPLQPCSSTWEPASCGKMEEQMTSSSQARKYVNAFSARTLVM

The target in assay [5] is Nuclear respiratory factor 1 (Homo sapiens) (UniProt Q16656). The assay is described as follows: ATG_NRF1_CIS: Attagene CIS-FACTORIAL HepG2 Assay for human Nuclear Respiratory Factor 1 (NRF1) Orphan Gene (AID 2282987). The following applies: HepG2 NRF1 cis-element reporter, Attagene multiplex; actives raise or lower the signal. An outline of the steps:
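Human hepatoma HepG2 cells carrying transfected promoter-regulated reporter units were incubated with test chemicals for 24 h. Reporter transcripts were measured by RT-PCR plus capillary electrophoresis, and endpoints derived by bidirectional fitting with DMSO as baseline.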

Assay [6] in a line: ATG_NFI_CIS: Attagene CIS-FACTORIAL HepG2 Assay for human Nuclear Factor I (NFI) (AID 2282989). The following applies: HepG2 cis-regulatory reporter, NFI response element transcription; actives raise or lower the signal. An outline of the steps: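 HepG2 cells transiently transfected with cis-element-driven multiplexed reporter transcription units, dosed for 24 h. Reporter mRNA quantified by RT-PCR, fluorescent labelling, HpaI digestion and capillary electrophoresis; bidirectional fit versus DMSO baseline.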

Assay [7] concerns the target Myc proto-oncogene protein (Homo sapiens) (UniProt P01106). The assay is described as follows: ATG_Myc_CIS: Attagene CIS-FACTORIAL HepG2 Assay for human Myelocytomatosis (Myc) Proto-Oncogene Transcription Factor (AID 2282990). The following applies: HepG2, Attagene cis-reporter transcription factor activity; actives raise or lower the signal. An outline of the steps:
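Fluorescence intensity of reporter-specific cDNA fragments, separated by capillary electrophoresis, gives the signal. Transfected HepG2 cells carrying cis-promoter reporter constructs are incubated with compound for 24 h; DMSO serves as baseline.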

Assay [8] is described as follows: ATG_NF_kB_CIS: Attagene CIS-FACTORIAL HepG2 Assay for human Nuclear Factor Kappa B (NF-kB) (AID 2282991). The following applies: HepG2 Attagene cis-factorial NF-kB reporter mRNA; actives raise or lower the signal. An outline of the steps:
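Multiplexed cis-reporter assay in transiently transfected HepG2. 24 h treatment; RNA isolated, RT-PCR, labelled fragments resolved by CE. DMSO baseline.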

Assay [9] is described as follows: ATG_NRF2_ARE_CIS: Attagene CIS-FACTORIAL HepG2 Assay for human Nuclear Factor Erythroid 2 Related Factor 2 (NFR2) response to Antioxidant Response Elements (ARE) (AID 2282992).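 On AC50: reporter mRNA level measured by RT-PCR and capillary electrophoresis fluorescence.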 The conditions noted are these: HepG2 Attagene ARE/NRF2 reporter, transcription factor activity; actives raise or lower the signal. An outline of the steps:
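HepG2 cells transiently transfected with multiplexed cis-regulated reporter transcription units measure endogenous transcription factor activity. Reporter mRNA at 24 h is quantified by RT-PCR, fluorescent labelling and capillary electrophoresis, with bidirectional fitting relative to DMSO.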

The nature of assay [10]: ATG_Oct_MLP_CIS: Attagene CIS-FACTORIAL HepG2 Assay for human Octamer-Binding Transcription Factor (Oct) (AID 2282993). The following applies: HepG2 Attagene cis-factorial Oct reporter, mRNA; actives raise or lower the signal. An outline of the steps:
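HepG2 cells transiently transfected with cis-promoter-driven multiplexed reporter transcription units, dosed for 24 h. Reporter mRNA quantified by RT-PCR, fluorescent labelling, HpaI digestion and capillary electrophoresis; bidirectional fits versus DMSO baseline.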

Assay [11] has as its target Cellular tumor antigen p53 (Homo sapiens) (UniProt P04637). The assay is described as follows: ATG_p53_CIS: Attagene CIS-FACTORIAL HepG2 Assay for human p53 Transcription Factor (AID 2282994). The conditions noted are these: HepG2 p53 cis-element reporter, Attagene mRNA; actives raise or lower the signal. An outline of the steps: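 HepG2 cells transiently transfected with multiplexed cis-regulated reporter transcription units read endogenous TF activity. After 24 h compound exposure, reporter mRNA was quantified by RT-PCR, fluorescent labelling, HpaI digestion and capillary electrophoresis; bidirectional fits versus DMSO baseline.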

The nature of assay [12]: BSK_3C_TissueFactor: BioMAP Diversity Plus: 3C Assay for Tissue Factor Biomarker Activity (AID 2282997). The conditions noted are these: BioMAP 3C HUVEC, tissue factor biomarker readout; actives raise or lower the signal. An outline of the steps: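 Dosing of human umbilical vein endothelial cells preceded a 24 h incubation. Tissue Factor was then read by ELISA, with increases and decreases both scored relative to DMSO controls.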

Assay [13] is described as follows: BSK_3C_uPAR: BioMAP Diversity Plus: 3C Assay for Urokinase-type plasminogen activator receptor (uPAR) Biomarker Activity (AID 2282998). The conditions noted are these: BioMAP 3C HUVEC, uPAR biomarker ELISA; actives raise or lower the signal. An outline of the steps:
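Human umbilical vein endothelial primary cells were exposed to test chemical for 24 h. Cell-surface uPAR was then quantified by ELISA, and responses were fitted bidirectionally against DMSO as negative control and baseline.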
On the technique in general: An ELISA detects its analyte on a solid surface through an enzyme-linked reagent.

Assay [14] can be described thus: ATG_M_06_TRANS: Attagene TRANS-FACTORIAL HepG2 Assay for M06 Transcription Factor (Internal Marker) (AID 2282983; active means hit-call score of the fitted dose curve at least 0.9, where 1 is the maximum). The conditions noted are these: HepG2 Attagene TRANS M06 internal marker reporter. An outline of the steps: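 Cells: HepG2, transient multi-reporter transfection. Exposure: 24 h. Detection: RT-PCR, 6-FAM labelling, HpaI digestion (2 h, 37 °C), capillary electrophoresis. Baseline: DMSO.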

The target of assay [15] is Estrogen-related receptor gamma (Homo sapiens) (UniProt P62508). The assay is described as follows: ATG_ERRg_TRANS: Attagene TRANS-FACTORIAL HepG2 Assay for human Estrogen-Related Receptor gamma (ERRg) (AID 2282977; active means hit-call score of the fitted dose curve at least 0.9, where 1 is the maximum;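 further: hits increase reporter signal over DMSO so potencies reflect activators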). The following applies: HepG2 Attagene TRANS reporter, ERRg transactivation. An outline of the steps: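 Transient HepG2 transfectants, 24 h compound exposure, GAL4-UAS reporter mRNA by RT-PCR/6-FAM labelling/capillary electrophoresis; positive direction vs DMSO.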
Sequence of Estrogen-related receptor gamma (Homo sapiens) (P62508 whole entry, looked up, the tested form may be a part): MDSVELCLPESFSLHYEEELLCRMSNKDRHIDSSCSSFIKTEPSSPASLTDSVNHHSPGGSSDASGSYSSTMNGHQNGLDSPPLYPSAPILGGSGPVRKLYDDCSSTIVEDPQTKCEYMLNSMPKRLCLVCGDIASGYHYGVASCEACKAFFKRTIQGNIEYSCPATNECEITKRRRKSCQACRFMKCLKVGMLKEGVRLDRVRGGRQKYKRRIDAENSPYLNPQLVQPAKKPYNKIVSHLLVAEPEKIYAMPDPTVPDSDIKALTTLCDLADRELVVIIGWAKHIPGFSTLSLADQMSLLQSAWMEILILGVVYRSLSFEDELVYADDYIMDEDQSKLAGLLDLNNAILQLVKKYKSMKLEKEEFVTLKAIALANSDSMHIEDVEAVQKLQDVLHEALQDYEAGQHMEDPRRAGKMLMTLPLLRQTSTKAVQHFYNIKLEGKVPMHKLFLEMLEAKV

For assay [16], the target named is Oxysterols receptor LXR-alpha (Homo sapiens) (UniProt Q13133). The assay is described as follows: ATG_LXRa_TRANS: Attagene TRANS-FACTORIAL HepG2 Assay for human Liver X Receptor alpha (LXRa) (AID 2282980; active means hit-call score of the fitted dose curve at least 0.9, where 1 is the maximum). The following applies: HepG2 Attagene TRANS reporter, LXRa transactivation. An outline of the steps: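 Chemical-induced reporter mRNA measured by RT-PCR with fluorescent labelling and capillary electrophoresis after 24 h dosing of transiently transfected HepG2 cells expressing exogenous NR-Gal4 chimeras; increases scored against DMSO baseline.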
Sequence of Oxysterols receptor LXR-alpha (Homo sapiens) (Q13133 whole entry, looked up, the tested form may be a part): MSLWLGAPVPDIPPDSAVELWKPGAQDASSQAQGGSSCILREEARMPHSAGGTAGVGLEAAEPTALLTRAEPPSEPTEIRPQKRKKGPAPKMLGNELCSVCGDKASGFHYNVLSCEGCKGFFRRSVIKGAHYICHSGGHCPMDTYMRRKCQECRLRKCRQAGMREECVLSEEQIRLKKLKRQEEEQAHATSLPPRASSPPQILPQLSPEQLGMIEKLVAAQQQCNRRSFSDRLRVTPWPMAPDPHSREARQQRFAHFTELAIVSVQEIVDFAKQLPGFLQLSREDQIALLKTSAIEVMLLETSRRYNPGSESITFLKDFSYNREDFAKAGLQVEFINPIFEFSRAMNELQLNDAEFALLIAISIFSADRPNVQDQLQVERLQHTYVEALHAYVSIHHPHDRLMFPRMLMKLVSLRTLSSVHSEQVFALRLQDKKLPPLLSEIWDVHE

Assay [17] in a line: ATG_M_32_TRANS: Attagene TRANS-FACTORIAL HepG2 Assay for M32 Transcription Factor (Internal Marker) (AID 2282984; active means hit-call score of the fitted dose curve at least 0.9, where 1 is the maximum;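 further: transcript level of a background control reporter unit measured by RT-PCR and capillary electrophoresis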). The conditions noted are these: HepG2 Attagene TRANS M32 internal marker reporter. An outline of the steps: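 Capillary electrophoresis of 6-FAM-labelled reporter fragments gives the signal; data fitted for gain over DMSO negative control. Source: HepG2 cells bearing transient multiple reporter transcription units, 24 h exposure.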

Assay [18] concerns the target Nuclear receptor subfamily 4 group A member 2 (Homo sapiens) (UniProt P43354). The experiment in a line: ATG_NURR1_TRANS: Attagene TRANS-FACTORIAL HepG2 Assay for human Nuclear Receptor Related Protein 1 (NURR1) (AID 2282985; active means hit-call score of the fitted dose curve at least 0.9, where 1 is the maximum). The conditions noted are these: HepG2 Attagene TRANS reporter, mRNA readout. An outline of the steps: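 HepG2 / transient MRTU transfection / 24 h compound exposure / RT-PCR + CE fluorescence of reporter mRNA / gain-of-signal vs DMSO.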

Sequence of Myc proto-oncogene protein (Homo sapiens) (P01106 whole entry, looked up, the tested form may be a part): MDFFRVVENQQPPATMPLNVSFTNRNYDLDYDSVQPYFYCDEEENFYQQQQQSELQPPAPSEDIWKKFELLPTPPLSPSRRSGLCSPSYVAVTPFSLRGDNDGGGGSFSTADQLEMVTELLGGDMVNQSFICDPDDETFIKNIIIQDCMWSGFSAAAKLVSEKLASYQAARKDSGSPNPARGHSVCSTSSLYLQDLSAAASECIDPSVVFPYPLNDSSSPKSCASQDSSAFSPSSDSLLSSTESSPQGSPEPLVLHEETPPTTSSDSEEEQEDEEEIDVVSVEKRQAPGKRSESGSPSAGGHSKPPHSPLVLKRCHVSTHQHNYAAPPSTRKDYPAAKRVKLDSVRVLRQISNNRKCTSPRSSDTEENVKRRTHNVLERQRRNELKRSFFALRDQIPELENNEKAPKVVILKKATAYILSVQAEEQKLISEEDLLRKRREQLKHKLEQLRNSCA
Sequence of Oxysterols receptor LXR-beta (Homo sapiens) (P55055 whole entry, looked up, the tested form may be a part): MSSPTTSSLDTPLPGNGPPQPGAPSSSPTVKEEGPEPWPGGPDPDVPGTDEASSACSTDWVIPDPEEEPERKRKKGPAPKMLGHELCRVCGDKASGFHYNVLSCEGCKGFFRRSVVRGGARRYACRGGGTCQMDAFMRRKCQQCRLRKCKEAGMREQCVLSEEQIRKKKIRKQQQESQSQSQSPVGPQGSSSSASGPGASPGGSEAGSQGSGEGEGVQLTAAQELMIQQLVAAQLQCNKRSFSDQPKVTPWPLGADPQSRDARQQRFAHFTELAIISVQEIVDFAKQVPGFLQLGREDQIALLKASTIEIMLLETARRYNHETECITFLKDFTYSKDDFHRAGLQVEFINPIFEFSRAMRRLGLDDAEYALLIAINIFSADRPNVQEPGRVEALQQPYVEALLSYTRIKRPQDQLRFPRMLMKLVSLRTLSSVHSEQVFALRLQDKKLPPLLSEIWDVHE
Sequence of Glucocorticoid receptor (Homo sapiens) (P04150 whole entry, looked up): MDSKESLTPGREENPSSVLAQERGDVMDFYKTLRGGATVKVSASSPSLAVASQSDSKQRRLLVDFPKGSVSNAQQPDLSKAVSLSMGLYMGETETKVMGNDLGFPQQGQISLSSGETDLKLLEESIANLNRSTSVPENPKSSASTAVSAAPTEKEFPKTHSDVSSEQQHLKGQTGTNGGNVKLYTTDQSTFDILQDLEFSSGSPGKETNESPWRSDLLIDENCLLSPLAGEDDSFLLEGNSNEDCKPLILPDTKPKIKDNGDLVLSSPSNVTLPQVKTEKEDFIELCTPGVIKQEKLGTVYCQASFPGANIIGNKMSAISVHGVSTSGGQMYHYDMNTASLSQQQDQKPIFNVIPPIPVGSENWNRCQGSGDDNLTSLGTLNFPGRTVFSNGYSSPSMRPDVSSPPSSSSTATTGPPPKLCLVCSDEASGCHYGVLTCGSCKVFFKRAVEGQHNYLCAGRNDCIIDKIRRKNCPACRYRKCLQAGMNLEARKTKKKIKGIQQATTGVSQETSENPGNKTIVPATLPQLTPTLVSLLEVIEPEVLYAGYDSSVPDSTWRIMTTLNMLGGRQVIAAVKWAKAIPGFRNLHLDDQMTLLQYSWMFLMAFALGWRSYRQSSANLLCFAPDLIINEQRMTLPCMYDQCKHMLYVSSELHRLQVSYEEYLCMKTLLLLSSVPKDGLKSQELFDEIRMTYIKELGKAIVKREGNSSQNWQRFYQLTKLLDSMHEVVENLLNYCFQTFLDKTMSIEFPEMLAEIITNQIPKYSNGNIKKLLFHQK
Sequence of Cellular tumor antigen p53 (Homo sapiens) (P04637 whole entry, looked up): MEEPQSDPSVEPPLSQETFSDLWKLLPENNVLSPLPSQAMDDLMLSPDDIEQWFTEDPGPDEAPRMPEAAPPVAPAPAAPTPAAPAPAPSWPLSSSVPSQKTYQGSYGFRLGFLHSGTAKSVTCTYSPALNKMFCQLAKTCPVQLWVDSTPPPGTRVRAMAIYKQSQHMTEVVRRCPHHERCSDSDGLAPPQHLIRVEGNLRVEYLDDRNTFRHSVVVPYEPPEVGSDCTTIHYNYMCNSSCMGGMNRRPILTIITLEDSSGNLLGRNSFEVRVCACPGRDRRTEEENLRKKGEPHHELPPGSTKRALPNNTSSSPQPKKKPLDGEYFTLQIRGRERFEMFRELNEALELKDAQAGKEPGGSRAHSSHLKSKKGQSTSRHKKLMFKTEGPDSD
Sequence of Nuclear receptor subfamily 4 group A member 2 (Homo sapiens) (P43354 whole entry, looked up): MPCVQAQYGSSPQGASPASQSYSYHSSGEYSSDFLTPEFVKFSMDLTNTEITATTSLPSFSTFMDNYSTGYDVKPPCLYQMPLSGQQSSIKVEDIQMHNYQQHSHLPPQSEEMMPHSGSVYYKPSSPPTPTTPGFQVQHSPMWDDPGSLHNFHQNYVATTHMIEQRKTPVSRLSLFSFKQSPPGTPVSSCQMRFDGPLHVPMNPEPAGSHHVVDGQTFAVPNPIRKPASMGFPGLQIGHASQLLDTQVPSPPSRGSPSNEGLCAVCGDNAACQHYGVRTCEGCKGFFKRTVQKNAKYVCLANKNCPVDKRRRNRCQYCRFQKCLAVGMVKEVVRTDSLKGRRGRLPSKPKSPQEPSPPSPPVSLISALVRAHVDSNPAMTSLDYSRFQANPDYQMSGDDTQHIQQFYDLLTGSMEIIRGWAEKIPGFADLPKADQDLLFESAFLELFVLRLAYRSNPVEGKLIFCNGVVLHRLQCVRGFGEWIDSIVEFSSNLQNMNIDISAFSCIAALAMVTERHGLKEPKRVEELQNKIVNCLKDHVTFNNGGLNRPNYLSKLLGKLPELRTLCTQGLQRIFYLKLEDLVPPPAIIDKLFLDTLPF
Sequence of Nuclear respiratory factor 1 (Homo sapiens) (Q16656 whole entry, looked up): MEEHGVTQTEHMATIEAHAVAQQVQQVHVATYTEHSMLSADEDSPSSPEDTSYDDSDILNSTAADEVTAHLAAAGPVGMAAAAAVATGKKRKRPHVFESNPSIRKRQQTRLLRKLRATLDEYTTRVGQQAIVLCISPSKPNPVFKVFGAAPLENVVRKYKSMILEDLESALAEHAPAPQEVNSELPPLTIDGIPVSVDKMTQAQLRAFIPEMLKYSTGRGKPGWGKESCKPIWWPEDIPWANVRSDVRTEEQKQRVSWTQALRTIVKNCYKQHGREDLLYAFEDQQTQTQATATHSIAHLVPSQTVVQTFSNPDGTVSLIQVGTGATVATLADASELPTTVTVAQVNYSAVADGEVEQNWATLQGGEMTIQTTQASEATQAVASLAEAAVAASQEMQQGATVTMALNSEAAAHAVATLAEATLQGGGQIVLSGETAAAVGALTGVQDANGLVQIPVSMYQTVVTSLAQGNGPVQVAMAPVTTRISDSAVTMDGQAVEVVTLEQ

For `CC(Oc1ccc(Cl)cc1Cl)C(=O)O` (stereo unspecified), the result in assay [1], in [2], in assay [3], in [4], in [5] and in assay [6] was inactive. Further, the molecule was classed as inactive in assay [7], in [8], in assay [9], in [10], in assay [11] and in [12]. In assay [13], the result was inactive.

With `CCOc1cc(Oc2ccc(C(F)(F)F)cc2Cl)ccc1[N+](=O)[O-]`, the call in assay [14], in assay [4], in [5], in assay [6], in [8] and in assay [11] was inactive. Moreover, the outcome in assay [12] and in assay [13] was inactive. In addition, the half-maximal activity concentration (AC50) in assay [7] is 30.3 µM (active); in [9] it was 13.7 µM (active); in [10] it was 13.7 µM (active).

For `CS/C(C)=N/OC(=O)N(C)SN(C)C(=O)O/N=C(\C)SC`, the molecule was classed as inactive in assay [15], in [16], in assay [2], in [17], in [18] and in assay [4]. Also, the molecule was called inactive in assay [5], in assay [7], in assay [8], in [9], in assay [10] and in assay [11]. Also, the half-maximal activity concentration (AC50) was 15.9 µM (active) in assay [12] and 28.6 µM (active) in assay [13].

As to `CCON=C(CC)C1=C(O)CC(c2c(C)cc(C)cc2C)CC1=O` (stereo unspecified), the molecule was classed as inactive in [16], in [2], in [14], in assay [17], in assay [4] and in assay [5]. The molecule was classed as inactive in [7], in assay [8], in assay [9], in assay [10], in assay [11] and in assay [12]. Also, in assay [13], the outcome was inactive.

As for `CCc1nn(C)c(C(=O)NCc2ccc(C(C)(C)C)cc2)c1Cl`, the result in assay [15], in [1], in assay [3], in assay [14], in [4] and in assay [5] was inactive. The outcome in [7] was inactive. Also, the AC50 was 0.258 µM (active) in [16]; 0.343 µM (active) in assay [2]; 0.353 µM (active) in [6]; 0.709 µM (active) in assay [8]; 0.214 µM (active) in assay [9]; 0.397 µM (active) in assay [10]. The values for the AC50 in assay [11], in assay [12] and in [13] were 1.9 µM (active), 20 µM (active) and 26.7 µM (active), respectively.

Consider `COP(=S)(OC)Oc1nc(Cl)c(Cl)cc1Cl`, for which the outcome in [15], in assay [2], in [14], in assay [18], in [4] and in assay [5] was inactive. The molecule was classed as inactive in assay [7], in assay [10], in [11], in assay [12] and in [13]. Also, the half-maximal activity concentration (AC50) in assay [9] was 26.2 µM (active).

As for `O=C(O)c1nc(Cl)ccc1Cl`, the result in [1], in assay [16], in assay [2], in assay [14], in assay [17] and in assay [18] was inactive. The molecule was classed as inactive in assay [4], in [5], in assay [6], in [7], in assay [9] and in assay [10]. In addition, the call in assay [11], in [12] and in assay [13] was inactive.

As to `CN(C)C(=S)SSC(=S)N(C)C`, the molecule was called inactive in assay [16], in [2], in [18], in [4], in [5] and in assay [7]. Besides, the result in [8], in [9], in assay [10] and in assay [11] was inactive. For the same molecule, the AC50 in assay [12] was 31.4 µM (active); in [13], 29.4 µM (active).

As usually defined, the AC50 is the concentration giving half of the maximal activity seen.
